Laboratory results reported in PubChem BioAssay (Tox21).
Inconclusive results are not listed. A call without a number means that no potency is given here. Calls of active or inactive are those of the source. Calls follow the shape of the dose curve; as a rule, active = well fitted activation curve with a large enough effect in the repeat runs; inconclusive = weak or mixed curves; inactive = flat fitted curve, though single readings scatter.

assay: A CellTox Green Cytotoxicity Assay to monitor cytotoxicity in HEK293 cells - 32 hour (AID 1224881); settings: CellTox Green fluorescence; series mostly up to 76.8 µM; also: nearly all actives have a fitted effect of over 40% in size
Source text: National Center for Advancing Translational Sciences [NCATS]
NIH Chemical Genomics Center [NCGC]
U.S. Environmental Protection Agency [EPA]
National Institutes of Environmental Health Sciences [NIEHS]
National Toxicology Program [NTP]
Cell-based models are critical for drug discovery. Determining the natural cytotoxic effects resulting from test compounds is an essential research activity. A CellTox Green Cytotoxicity Assay to monitor cytotoxicity in real time of continues cell culture during 40 hours of the compound treatment was used to screen Tox21 10K library compounds in Hek293 cells. CellTox Green Cytotoxicity Assay is a nonlytic, homogeneous, biofluorescent method to measure cytotoxicity in cell culture after experimental manipulation. The assay system uses a proprietary asymmetric cyanine dye that is excluded from viable cells but preferentially stains the dead cell's DNA. […] Viable cells produce no appreciable increases in fluorescence. Therefore, the fluorescence signal produced by the binding interaction with dead cell DNA is proportional to cytotoxicity.
The mixture of Hek293 cell suspension and reagents were dispensed at 600cells/6 ul/well in 1536-well tissue culture treated black solid bottom plates using a Multidrop dispenser. After the assay plates were incubated at a 37 C/5% CO2 incubator for 5 hours, 23 nL of compounds dissolved in DMSO, positive and negative controls was transferred to the assay plate by a pintool work station. The plates were incubated at 37 C for 40 hours. The fluorescence intensity were measured at 0h, 8h, 16h, 24h, 32h and 40h time points using ViewLux plate reader during compound treatment.

Row | Structure (SMILES) | Potency
1 | CC(C)c1ccc2cc(C(C)C)ccc2c1 | inactive
2 | CCN(C)C(=O)Oc1cccc([C@H](C)N(C)C)c1 | inactive
3 | CO[C@@H]1[C@@H](OC(N)=O)[C@@H](O)[C@H](Oc2ccc3c(O)c(NC(=O)c4ccc(O)c(CC=C(C)C)c4)c(=O)oc3c2C)OC1(C)C | inactive
4 | CC[C@H](C)C(=O)O[C@H]1C[C@H](O)C=C2C=C[C@H](C)[C@H](CC[C@@H](O)C[C@@H](O)CC(=O)O)[C@H]21 | inactive
5 | Cc1ccc2ccc(Cl)cc2n1 | inactive
6 | COP(=O)(OC)OC(c1ccc(Cl)cc1)P(=O)(OC)OC (stereo not given) | inactive
7 | CNS(=O)(=O)CCc1ccc2[nH]cc(C3CCN(C)CC3)c2c1 | inactive
8 | O=C1c2ccccc2C(=O)c2cc(S(=O)(=O)O)ccc21 | inactive
9 | CC(=O)c1ccc2c(c1)Cc1ccccc1-2 | inactive
10 | C=C(C)C(=O)OCCNC(C)(C)C | inactive
11 | COc1ccc(S(=O)(=O)N2c3ccc(Cl)cc3[C@@](O)(c3ccccc3Cl)[C@H]2C(=O)N2CCC[C@@H]2C(N)=O)cc1OC | inactive
12 | FC(F)(F)c1ccccc1-n1ccnc1 | inactive
13 | CCCCOC(=O)c1ccccc1 | inactive
14 | C[C@H](N)[C@H](O)c1cccc(O)c1 | inactive
15 | CC(C)CC(=O)O | inactive
16 | COc1ccc2nc(SCc3ncc(C)c(OC)c3C)[nH]c2c1 | inactive
17 | NC(CO)C(=O)NNCc1ccc(O)c(O)c1O (stereo not given) | inactive
18 | O=C(O)c1ccc(Cl)cc1Cl | inactive
19 | CCCCCCCCSCC | inactive
20 | COc1cc(C(=S)N2CCOCC2)cc(OC)c1OC | inactive

Row | Structure (SMILES) | Potency
21 | N#Cc1ccc(C(=O)O)cc1 | inactive
22 | Cc1cc(NC(=O)C2=C(O)c3ccccc3S(=O)(=O)N2C)no1 | inactive
23 | Cc1cc2cc3c(C)cc(=O)oc3c(C)c2o1 | inactive
24 | CCCCCOC(=O)CCC | inactive
25 | COc1nccnc1NS(=O)(=O)c1ccc(N)cc1 | inactive
26 | CCCN1C[C@H](CSC)C[C@@H]2c3cccc4[nH]cc(c34)C[C@H]21 | inactive
27 | Nc1cccc(O)c1 | inactive
28 | O=C1c2cccc3c2[C@H](CCC3)CN1[C@@H]1CN2CCC1CC2 | inactive
29 | O=C(O)Cc1ccc(Cl)cc1Cl | inactive
30 | CC(=O)OC(C)OC(=O)C(C)c1ccc(-c2ccccc2)c(F)c1 (stereo not given) | inactive
31 | COc1cc(N)ccc1C | inactive
32 | O=C(c1ccc(O)cc1)c1ccc(O)c(O)c1O | inactive
33 | C=C(C)C1CCC(C)(O)CC1 (stereo not given) | inactive
34 | CC1(CO)CN(c2ccccc2)NC1=O (stereo not given) | inactive
35 | CCCCCCCCC(=O)Cl | inactive
36 | OCCCCC(O)CO (stereo not given) | inactive
37 | COc1ccc2c(c1)C(=O)N(CCc1ccc(S(=O)(=O)NC(=O)NC3CCCCC3)cc1)C(=O)C2(C)C | inactive
38 | CC(C)C[C@H](NC(=O)CNC(=O)[C@H](Cc1ccc(O)cc1)NC(=O)[C@H](CO)NC(=O)[C@H](Cc1c[nH]c2ccccc12)NC(=O)[C@H](Cc1cnc[nH]1)NC(=O)[C@@H]1CCC(=O)N1)C(=O)N[C@@H](CCCN=C(N)N)C(=O)N1CCC[C@H]1C(=O)NCC(N)=O (stereo in doubt) | inactive
39 | Cc1c(I)c(=O)n(-c2ccccc2)n1C | inactive
40 | C=C1CC/C=C(\C)CC[C@@H]2[C@@H]1CC2(C)C | inactive
